Data: PubChem BioAssay AID376 (PDSP, 2006)
About 250 (12%) of roughly 2,000 compounds were called active. Shown is part of a subset that was picked to be rich in actives. Unmarked numbers belong to inactive results. Rule as the data show it: active = hERG blockade below about -20% or above about 20%; inactive = in between.

What follows are compounds tested against Voltage-gated inwardly rectifying potassium channel KCNH2 (Homo sapiens) (UniProt Q12809) (assay: modulators of KCNH2 ion channel function, cellular (AID 376;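 also: 0% = buffer alone and 100% = reference blocker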)). Conditions: hERG-expressing cells, channel activity single-concentration screen; concentration not given here.
Chain of Voltage-gated inwardly rectifying potassium channel KCNH2 (Homo sapiens) (Q12809 whole entry, looked up): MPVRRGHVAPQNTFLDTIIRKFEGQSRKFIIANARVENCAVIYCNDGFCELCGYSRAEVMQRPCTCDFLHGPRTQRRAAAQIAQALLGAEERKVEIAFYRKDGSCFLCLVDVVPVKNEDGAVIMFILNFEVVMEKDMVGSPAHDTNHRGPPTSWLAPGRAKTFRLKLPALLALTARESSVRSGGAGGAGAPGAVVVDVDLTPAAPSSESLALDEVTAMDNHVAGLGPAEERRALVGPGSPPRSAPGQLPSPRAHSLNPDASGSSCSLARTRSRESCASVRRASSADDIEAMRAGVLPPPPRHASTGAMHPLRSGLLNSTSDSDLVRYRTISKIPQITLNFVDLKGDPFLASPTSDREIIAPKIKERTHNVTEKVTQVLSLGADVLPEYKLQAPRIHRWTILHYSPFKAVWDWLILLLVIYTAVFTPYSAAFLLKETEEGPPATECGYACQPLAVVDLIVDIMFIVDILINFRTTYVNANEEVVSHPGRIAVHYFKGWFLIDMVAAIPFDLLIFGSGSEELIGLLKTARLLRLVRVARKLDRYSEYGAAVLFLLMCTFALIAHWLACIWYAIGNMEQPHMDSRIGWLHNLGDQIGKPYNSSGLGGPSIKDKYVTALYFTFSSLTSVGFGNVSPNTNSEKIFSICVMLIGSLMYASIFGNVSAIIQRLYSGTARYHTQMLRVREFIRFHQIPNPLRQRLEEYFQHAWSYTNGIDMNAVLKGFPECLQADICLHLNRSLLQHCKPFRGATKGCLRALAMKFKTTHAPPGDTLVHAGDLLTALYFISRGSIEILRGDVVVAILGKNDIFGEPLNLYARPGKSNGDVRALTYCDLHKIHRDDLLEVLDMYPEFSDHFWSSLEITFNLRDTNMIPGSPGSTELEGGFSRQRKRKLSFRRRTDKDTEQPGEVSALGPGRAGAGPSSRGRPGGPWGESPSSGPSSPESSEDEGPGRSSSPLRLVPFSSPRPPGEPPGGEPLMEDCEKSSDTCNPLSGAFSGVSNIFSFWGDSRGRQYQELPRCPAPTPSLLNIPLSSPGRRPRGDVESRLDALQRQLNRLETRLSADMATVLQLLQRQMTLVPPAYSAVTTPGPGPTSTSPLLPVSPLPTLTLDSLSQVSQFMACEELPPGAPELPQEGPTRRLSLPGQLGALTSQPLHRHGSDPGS

Compound | hERG blockade
[N-]=[N+]=Nc1ccccc1-c1ccccc1[N+](=O)[O-] | -19.7%
Cc1nnc(S(=O)(=O)c2ccc(N=Nc3c(N)nc(N)nc3N)cc2)s1 | -0.733%
CC(C)=CCNc1ncnc2nc[nH]c12 | -6.5%
O=C(O)c1ccc(CNCc2ccccc2)cc1 | -8.86%
C[N+](C)([O-])Cc1cc(-c2ccccc2)ccc1O | -15.8%
Cc1ccc(S(=O)(=O)OC2CC(C(C)(C)C)CCC2c2ccccc2)cc1 (stereo not given) | 2.36%
CC(C)COC(c1ccc2c(c1)OCO2)C(C)Br (stereo not given) | 0.642%
CC1(C)N=C(N)N=C(N)N1c1cccc(OCc2cccc([N+](=O)[O-])c2)c1 | -1.1%
O=S(=O)(O)C(CO)c1ccccc1 (stereo not given) (tested in a mixture with another compound) | 13.2%
Nc1ncnc2nc[nH]c12.Nc1ncnc2nc[nH]c12.[Cl][Pt]([Cl])([Cl])[Cl] | 0.497%
Cc1nc(CN2CCCCC2)c(O)c(=O)[nH]1 | -28.2% (active)
CCC(CS(=O)(=O)O)[N+](=O)[O-] (stereo not given) | 1.33%
Cc1ccc(NC(=O)c2ccccc2C(=O)O)cc1C | 0.447%
O=C(O)CSc1ccc([N+](=O)[O-])cc1[N+](=O)[O-] | 2.18%
O=C(O)CC[P+](c1ccccc1)(c1ccccc1)c1ccccc1 | 19.1%
CC(=N[O-])C(C)=N[O-].CC(=N[O-])C(C)=N[O-].[CH2-]CCN1CCOCC1.[Co].c1ccncc1 | 17.9%
CC(CO)(CO)Nc1ncnc2ccccc12 | 2.95%
O=C(O)Cc1[nH]cnc1C(=O)O | -3.29%
Cc1cc2ccccc2c[n+]1CC(O)C[n+]1cc2ccccc2cc1C | 26.1% (active)
CC(=N[N-]C(=[SH+])SCc1ccccc1)c1ccccn1.[Cl][Cu] | 3.22%
CCn1c(CCCc2nc3c([nH]2)c(=O)n(C)c(=O)n3C)nc2c1c(=O)n(C)c(=O)n2C | 25.2% (active)
Cc1ccc(S(=O)(=O)N2CCC(C(=O)O)(c3ccccc3)CC2)cc1 | -1.68%
O=C(O)c1ccc(Oc2nc3ccccc3s2)cc1 | 1.79%
CSC12C(=O)CC3(C)C(CCC3(O)C(=O)CO)C1CCC1=CC(=O)CCC12C (stereo not given) | 3.28%
O=C(CCN1CCOCC1)Nc1ccc(F)cc1F | 4.1%

Compound | hERG blockade
OCCCNCc1ccncc1 | -7.86%
OCC1OC(n2cnc3c(SCc4ccccc4)ncnc32)C(O)C1O (stereo not given) | 22.8% (active)
CC1(C)N=C(N)N=C(N)N1CCCCc1ccccc1 | -14.1%
COc1ccc(C(Nc2ncccn2)c2cc3c(cc2O)OCO3)cc1 (stereo not given) | -20.2% (active)
[Cu+2].[NH-]C(CC(=O)O)C(=O)O.[NH-]C(CC(=O)O)C(=O)O (stereo not given) | 16.8%
CC1(C)SC2C(NC(=O)C3(N)CCCCC3)C(=O)N2C1C(=O)O (stereo not given) | -8.47%
CC(C)C(C(=O)O)N1C(=O)c2ccccc2C1=O (stereo not given) | 5.91%
CCC(=O)Nc1ncnc2ncn(C(=O)CC)c12 | 12.6%
C[N+]1(CC[N+]2(C)CCCC2c2cccnc2)CCCC1c1cccnc1 (stereo not given) | 23.3% (active)
O=C(O)C1C2C=CC(O2)C1C(=O)NCc1ccncc1 (stereo not given) | -11%
NCC(=O)Nc1ccccc1 | 5.81%
COc1ccc2c(=O)cc(-c3ccncc3)oc2c1OC | 72.1% (active)
NC(N)=Nc1ccc(-c2ccc(N=C(N)N)cc2)cc1 | -0.0188%
O=C(O)C(Cc1ccnc2ccccc12)=NO | -22.9% (active)
Nc1ncnc2nn(C3OC(CO)C(O)C3O)nc12 (stereo not given) | 13.3%
CC(=O)Nc1ccc2c(c1)C(=Cc1ccc([N+](C)(C)C)cc1)c1ccccc1-2 | 24.7% (active)
S=C(S)NCCCn1ccnc1 | -3.79%
CN(C)CCCN1c2ccccc2C(C)(C)c2ccccc21 | 34.9% (active)
CC(NCCN(C)C)C1CCC2C3CCc4cc(O)ccc4C3CCC12C (stereo not given) | 22.1% (active)
O=C1OC2(c3ccc(O)cc3Oc3cc(O)ccc32)c2c1c(-c1ccccc1)c(-c1ccccc1)c(-c1ccccc1)c2-c1ccccc1 | -2.77%
Nc1ccc(S(=O)(=O)NCCS(=O)(=O)O)cc1 | -20.3% (active)
CN(C)CCC(=O)C1(O)CCC2C3CC=C4CC(O)CCC4(C)C3CCC21C (stereo not given) | 2.46%
NCC(O)CSCc1ccc(Cl)cc1 (stereo not given) | -14.3%
Cn1c(N)c(N=Nc2ccc(S(N)(=O)=O)cc2)c(=O)n(C)c1=O | 31.1% (active)
CNCC(Cl)=NS(=O)(=O)c1ccc(C)cc1 | 2.08%

Compound | hERG blockade
O=S(=O)(O)c1cc(N=[N+]([O-])c2cc(S(=O)(=O)O)c3ccccc3c2)cc2ccccc12 | 20.3% (active)
CCC1CCC2C3CC=C4CC(OC(C)=O)C(N)CC4(C)C3CCC12C (stereo not given) | 63.9% (active)
O=C(O)c1ccccc1-c1ccccc1C(=O)Nc1ccc2c(c1)Cc1cc(F)ccc1-2 | -4.28%
CC(CCC(=O)O)C1CCC2C3CCC4CC(O)CCC4(C)C3CC(O)C12C (stereo not given) | 2.74%
Cc1ccc(C2(C)CCC(=NN=C3CCC(C)(c4ccc(C)c(C)c4)c4cc(C)c(C)cc43)c3cc(C)c(C)cc32)cc1C (stereo not given) | 5.6%
CN1CCN(CCCNN)CC1 | -5.53%
O=[N+]([O-])c1ccc2ncccc2c1CCc1c([N+](=O)[O-])ccc2ncccc12 | 2.28%
CCOC(=O)c1cnc(N(C)C)nc1SC(=N)N | 12.8%
N#CNC(N)=Nc1ccc(Cl)cc1 | -2.36%
CC(C)=CCc1c2c(c3occ(-c4ccc(O)c(O)c4)c(=O)c3c1O)C=CC(C)(C)O2 | 6.29%
CN1CCN(CN2C(=O)C3C4C=CC(C3C2=O)C2C3C(=O)N(CN5CCN(C)CC5)C(=O)C3C42)CC1 (stereo not given) | 2.12%
O=C(O)C1CCCCC1c1c2ccc(=O)c(O)c-2oc2c(O)c(O)ccc12 (stereo not given) | -2.68%
O=C1CSC(=S)N1N=Cc1ccc(Cl)c([N+](=O)[O-])c1 | 8.8%
CCCCNS(=O)(=O)c1n[nH]c(=O)[nH]c1=O | -14.2%
OC(CC1CCCCN1)c1ccc2c(c1)oc1ccccc12 (stereo not given) | 4.42%
NC(CC(=O)Nc1cc(C(F)(F)F)ccc1Cl)=NO | 15.2%
Cn1c(=O)c2[nH]c(CCCCC(=O)O)nc2n(C)c1=O | -14.9%
CC12CCC3c4ccc(O)cc4CCC3C1CCC2OP(=O)(O)O (stereo not given) | -3.7%
CC(C)C(Sc1nc(N)nc2nc[nH]c12)C(=O)O (stereo not given) | 1.36%
CC(CN(C)C)C(O)(c1ccccc1)c1ccccc1 (stereo not given) | 7.73%
Cc1ccc(N=Nc2c(O)c3ccccc3[nH]c2=O)c(S(=O)(=O)N(C)C)c1 | 7.5%
Nc1[nH]c(=S)[nH]c(=O)c1N=Nc1c(Br)cc(S(N)(=O)=O)cc1Br | 6.92%
CC(CCC(C)=NO)=NO | -14.3%
O=C1C(Cl)=C(Nc2ccc(S(=O)(=O)Nc3ccccn3)cc2)C(=O)c2ccccc21 | 9.57%
COc1ccc(CC[N+]2(C)COc3cc4oc(=O)cc(C)c4cc3C2)cc1OC (stereo not given) | 11%

Compound | hERG blockade
COc1ccc2nccc(SCC(=O)O)c2c1 | -9.78%
NCCNCC1CCNCC1 | -1.79%
O=[N+]([O-])c1ccc(Cl)c(CNc2ncnc3c2ncn3C2CCCCO2)c1 (stereo not given) | 7.11%
NC(=O)NN=C1CCC(O)CC1CC(=O)O (stereo not given) | 0.91%
NCCSCCc1ccccc1 | -4.22%
Cn1c(=O)c2c(nc(NCCNc3nc4c(c(=O)n(C)c(=O)n4C)n3C)n2C)n(C)c1=O | -7.81%
O=C(O)CSc1ccccc1C(=O)O | -2.77%
Cc1cc(C)c2nc3c(c(C(O)C4CCCCN4)c2c1)CCC3=Cc1ccc(Cl)cc1 (stereo not given) | 8.84%
O=C(c1no[n+]([O-])c1C(=O)c1csc2ccccc12)c1csc2ccccc12 | 18.4%
CCN(CC)CC(O)c1ccc2ccc3ccccc3c2c1 (stereo not given) | -73.4% (active)
Clc1ccc(CSCCc2ccncc2)cc1Cl | 14.8%
Oc1c(Cl)cc(C(c2cc(Cl)c(O)c(Cl)c2)C(c2cc(Cl)c(O)c(Cl)c2)c2cc(Cl)c(O)c(Cl)c2)cc1Cl | 25.7% (active)
CN(C)CCNc1ccccn1 | 5.77%
O=[N+]([O-])c1cc(Cl)cc2c1nc(NCCO)c1ccccc12 | 38% (active)
C=CCC(C(=O)O)c1ccccc1 (stereo not given) | -1.33%
NC(=O)CC=CCC(N)=O | 1.92%
O=C(O)C(Cc1cc(I)c(O)c(I)c1)C1CCCCC1 (stereo not given) | 35.2% (active)
CC(C)(C)COS(=O)OCC(C)(C)C | -13.1%
CC1OC(CC(=O)O)Cc2c1c(O)c1c(O)cc(-c3cc(=O)c4c(=O)c5c(c(=O)c=4c3=O)CC(CC(=O)O)OC5C)c(O)c1c2O (stereo not given) | 14.9%
COc1ccc(C=NNC(=O)O)cc1 | -2.22%
O=C(O)C(=Cc1ccnc2ccccc12)C(=O)O | 3.04%
CCC1CC(=O)N(SCC(N)C(=O)O)C1=O (stereo not given) | -6%
CC1(CCOCc2ccccc2)NC(=O)NC1=O (stereo not given) | -3.15%
CC1(C)OCC(C2OC(On3nnc4ccc(Cl)cc43)C3OC(C)(C)OC23)O1 (stereo not given) | 12.7%
Cc1ncc(CSC(=N)N)n1Cc1ccccc1 | -16.6%
